Measured values taken from PubChem BioAssay AID1159580 (chemical genetic matrix, 2015).
Values joined by “and” are separate entries in the source; they are usually repeats but may differ in a detail not shown here. Equal values may be shown once. Among all 5,500 compounds or so, about 2,000 (36%) were called active. Inconclusive results (about 18%) are left out. Cut-off read from the data, not from the text of the source: active = normalized growth mostly below about 0.91 (no sharp cut-off); inconclusive = no clear call, values can overlap the other calls; inactive = mostly above about 0.92. The list shows a part of the results.

Assay: chemical genetic growth profiling, strain panel (AID 1159580);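 note: tested at 20 µM; growth read once vehicle control cultures reached saturation at 30 °C; 1 = growth at the plate median or of vehicle wells; lower values mean less growth of the strain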
Settings: S. cerevisiae deletion strains, growth OD

Measured: normalized growth

Cc1ccccc1N1C(=O)c2cc(S(N)(=O)=O)c(Cl)cc2NC1C (stereo not drawn)
inactive: locus YAL013W, strain DEP1, hits give low values 0.989 | locus YAL021C, strain ccr4, hits give low values 1 | locus YAL026C, strain drs2, hits give low values 0.983 | locus YAL030W, strain snc1, hits give low values 0.991 | locus YBL061C, strain skt5, hits give low values 0.987 | locus YBR009C, strain hhf1, hits give low values 1 | locus YBR021W, strain FUR4, hits give low values 0.968 | locus YBR023C, strain chs3, hits give low values 0.989 | locus YBR171W, strain sec66, hits give low values 0.963 | locus YBR229C, strain ROT2, hits give low values 0.982 | locus YBR231C, strain swc5, hits give low values 0.987 | locus YBR279W, strain paf1, hits give low values 0.996 | locus YCL011C, strain gbp2, hits give low values 0.997 | locus YCL016C, strain dcc1, hits give low values 1.03 | locus YCL029C, strain bik1, hits give low values 0.979 | locus YCL069W, strain vba3, hits give low values 0.996 | locus YCR088W, strain abp1, hits give low values 0.978 | locus YDL005C, strain med2, hits give low values 0.96 | locus YDL035C, strain GPR1, hits give low values 1.01 | locus YDL040C, strain nat1, hits give low values 0.986 | locus YDL074C, strain BRE1, hits give low values 1.02 | locus YDL101C, strain DUN1, hits give low values 0.985 | locus YDL134C, strain PPH21, hits give low values 0.983 | locus YDL185W, strain tfp1, hits give low values 0.984 | locus YDL192W, strain arf1, hits give low values 0.98 | locus YDR001C, strain nth1, hits give low values 0.957 | locus YDR069C, strain doa4, hits give low values 0.96 | locus YDR101C, strain arx1, hits give low values 0.994 | locus YDR137W, strain rgp1, hits give low values 1 | locus YDR159W, strain sac3, hits give low values 0.973 | locus YDR162C, strain NBP2, hits give low values 0.994 | locus YDR195W, strain ref2 0.944 | locus YDR297W, strain sur2, hits give low values 1 | locus YDR318W, strain mcm21, hits give low values 0.99 | locus YDR334W, strain swr1, hits give low values 0.918 | locus YDR335W, strain msn5, hits give low values 0.973 | locus YDR388W, hits give low values 0.994 | locus YDR392W, strain spt3, hits give low values 1.01 | locus YDR502C, strain sam2, hits give low values 0.983 | locus YEL003W, strain gim4, hits give low values 0.978 | locus YEL037C, strain rad23, hits give low values 0.978 | locus YEL061C, strain CIN8 (second series), hits give low values 0.985 | locus YEL061C, strain CIN8, hits give low values 0.993 | locus YER015W, strain faa2, hits give low values 0.986 | locus YER016W, strain bim1, hits give low values 0.998 | locus YER110C, hits give low values 0.976 | locus YER111C, strain swi4, hits give low values 0.987 | locus YER155C, strain BEM2 (second series), hits give low values 0.99 | locus YER155C, strain BEM2, hits give low values 0.981 | locus YER167W, strain BCK2, hits give low values 0.981 | locus YFR010W, strain ubp6, hits give low values 0.968 | locus YGL078C, strain dbp3, hits give low values 0.981 | locus YGL086W, strain mad1, hits give low values 1.01 | locus YGL167C, strain pmr1, hits give low values 0.996 | locus YGL173C, strain kem1, hits give low values 1.01 | locus YGL227W, strain vid30, hits give low values 0.972 | locus YGL240W, strain doc1, hits give low values 0.995 | locus YGL248W, strain PDE1, hits give low values 1 | locus YGL253W, strain hxk2, hits give low values 0.972 | locus YGR135W, strain pre9, hits give low values 0.986 | locus YGR229C, strain SMI1, hits give low values 0.982 | locus YGR252W, strain gcn5, hits give low values 0.991 | locus YHR013C, strain ard1, hits give low values 1.02 | locus YHR027C, strain rpn1, hits give low values 0.991 | locus YHR030C, strain SLT2, hits give low values 0.987 and 0.961 | locus YHR079C, strain IRE1 (second series), hits give low values 0.997 | locus YHR079C, strain IRE1, hits give low values 0.966 | locus YHR094C, strain hxt1, hits give low values 0.99 | locus YHR129C, strain ARP1, hits give low values 0.988 | locus YHR142W, strain chs7, hits give low values 0.969 | locus YHR200W, strain rpn10, hits give low values 0.982 | locus YIL066C, strain RNR3, hits give low values 1.01 | locus YIL073C, strain SPO22, hits give low values 1.03 | locus YIL125W, strain kgd1, hits give low values 0.991 | locus YIR030C, strain dcg1, hits give low values 0.987 | locus YJL092W, strain hpr5, hits give low values 0.992 | locus YJL095W, strain BCK1 (second series), hits give low values 0.956 | locus YJL095W, strain BCK1, hits give low values 1.03 and 0.975 | locus YJL115W, strain asf1, hits give low values 0.965 | locus YJL129C, strain trk1, hits give low values 0.941 | locus YJL134W, strain LCB3, hits give low values 0.986 | locus YJL154C, strain vps35, hits give low values 0.961 | locus YJL164C, strain tpk1, hits give low values 1.03 | locus YJL166W, strain qcr8, hits give low values 0.978 | locus YJL168C, strain set2, hits give low values 0.992 | locus YJL187C, strain SWE1 (second series), hits give low values 1 | locus YJR043C, strain POL32, hits give low values 0.994 | locus YJR066W, strain TOR1, hits give low values 0.923
